Tests used:
Conditions in all cases: concentration: 1 μM, replicates: in singlicate; n = 1
EPHB3 = test system: EPHB3
EPHB4 = test system: EPHB4
EPHB6 = test system: EPHB6
ERBB2 = test system: ERBB2
ERBB3 = test system: ERBB3
ERBB4 = test system: ERBB4
ERK1 = test system: T1, ERK1
T1 construct: gene MAPK3

ERK2 = test system: T2, ERK2
T2 construct: gene MAPK1

ERK3 = test system: T3, ERK3
T3 construct: gene MAPK6

ERK4 = test system: T4, ERK4
T4 construct: gene MAPK4

ERK5 = test system: T5, ERK5
T5 construct: gene MAPK7

ERK8 = test system: T6, ERK8
T6 construct: gene MAPK15

ERN1 = test system: ERN1
FAK = test system: T7, FAK
T7 construct: gene PTK2

FER = test system: FER
FES = test system: FES
FGFR1 = test system: FGFR1
FGFR2 = test system: FGFR2
FGFR3 = test system: FGFR3
FGFR4 = test system: FGFR4
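Note: KINOMEscan kinase panel screen.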

Compound	%Inh (EPHB3)	%Inh (EPHB4)	%Inh (EPHB6)	%Inh (ERBB2)	%Inh (ERBB3)	%Inh (ERBB4)	%Inh (ERK1)	%Inh (ERK2)	%Inh (ERK3)	%Inh (ERK4)	%Inh (ERK5)	%Inh (ERK8)	%Inh (ERN1)	%Inh (FAK)	%Inh (FER)	%Inh (FES)	%Inh (FGFR1)	%Inh (FGFR2)	%Inh (FGFR3)	%Inh (FGFR4)
O=c1cc(N2CCOCC2)nc2n(Cc3ccc(F)c(Cl)c3)ccn12 [GSK2297099]	8%	15%	5%	0%	0%	24%	0%	0%	0%	25%	2%	0%	0%	0%	0%	0%	0%	0%	0%	0%
CCCC(=O)Nc1n[nH]c2ncc(-c3cccc4ccccc34)cc12 [SB-642057]	0%	0%	41%	11%	0%	26%	8%	0%	0%	22%	0%	0%	0%	8%	3%	0%	0%	0%	0%	19%
CN1C(=O)C(Nc2ccccc2)=C(c2ccccc2)C1=O [SB-300079]	0%	0%	0%	20%	28%	18%	0%	10%	9%	31%	0%	2%	17%	0%	0%	0%	0%	0%	0%	0%
O=C(Nc1n[nH]c2nc(-c3ccccc3)c(Cl)cc12)C1CC1 [SB-734909]	7%	15%	48%	6%	32%	0%	0%	0%	0%	0%	0%	0%	24%	0%	0%	0%	0%	4%	5%	0%
Cc1nnc(-c2ccc(C)c(-c3ccc(C(=O)O)cc3)c2)o1 [GW608005]	6%	5%	0%	36%	0%	76%	0%	0%	0%	0%	0%	20%	5%	0%	0%	0%	5%	0%	0%	0%
CCc1nc(-c2cccc(C)c2)c(-c2ccncc2)s1	7%	14%	0%	48%	0%	5%	0%	12%	0%	12%	4%	6%	0%	99.9%	13%	0%	0%	0%	0%	0%
CC(C)(C)c1ccc(C(=O)Nc2cn3cc(-c4ccccc4)ccc3n2)cc1	3%	0%	0%	50%	0%	4%	0%	0%	0%	6%	0%	20%	26%	0%	0%	0%	0%	1%	7%	0%
COc1cccc(C2=C(Nc3cccc(C(=O)O)c3)C(=O)NC2=O)c1 [SB-390770]	8%	7%	21%	6%	16%	0%	0%	0%	2%	0%	0%	36%	0%	3%	40%	0%	50%	71%	48%	14%
Nc1nc(-c2ccccc2F)c(-c2ccnc3ccccc23)s1 [GW560459]	0%	1%	0%	71%	0%	36%	10%	0%	0%	0%	0%	0%	0%	0%	13%	0%	0%	0%	0%	75%
Cl.c1ccc(Cn2cnc3cc(Nc4ncnc5ccccc45)ccc32)cc1 [GW272142]	12%	13%	80%	38%	0%	33%	0%	0%	19%	0%	1%	0%	1%	0%	21%	0%	0%	0%	14%	3%
COc1cc2nccc(Nc3cccc(Oc4ccccc4)c3)c2cc1OC.Cl [GW284543]	0%	0%	79%	24%	66%	31%	18%	0%	0%	10%	26%	13%	8%	23%	30%	4%	17%	26%	6%	8%
COc1cc(Nc2nccc(N3CCC(NC(=O)C(C)c4ccc(Cl)cc4)C3)n2)cc(OC)c1OC (stereo not drawn) [GSK1379757]	23%	11%	94.7%	61%	0%	26%	0%	0%	5%	12%	0%	0%	0%	0%	2%	18%	0%	45%	2%	0%
COc1cc2ncn(-c3cc(OCc4ccncc4)c(C(N)=O)s3)c2cc1OC [GSK336313]	0%	10%	22%	0%	0%	22%	0%	0%	28%	46%	0%	0%	23%	0%	24%	0%	0%	0%	7%	2%
COc1ccc(CNC(=O)NC2CCN(c3ccnc(Nc4ccc(F)cc4)n3)C2)cc1 (stereo not drawn) [GSK1379706]	6%	16%	30%	41%	47%	2%	6%	14%	14%	0%	0%	0%	0%	4%	25%	0%	0%	15%	22%	15%
COc1cccc(C2=C(N(C)c3ccccc3)C(=O)NC2=O)c1 [SB-334865]	3%	0%	11%	41%	0%	0%	7%	0%	0%	46%	0%	0%	0%	0%	0%	0%	0%	0%	3%	19%
CCC(=O)c1c(-c2ccccc2)c2cc(Cl)ccc2c(=O)n1Cc1cc(C(=O)NC2CC2)n(C)n1	20%	23%	25%	9%	4%	0%	0%	10%	0%	5%	4%	0%	12%	0%	0%	22%	4%	2%	0%	0%
Nc1nccc2scc(-c3ccc4c(c3)CCN4C(=O)Cc3ccccc3)c12 [GSK2576924]	4%	22%	88%	31%	0%	8%	0%	0%	0%	33%	10%	0%	15%	0%	16%	0%	0%	0%	27%	7%
CN(C)c1cc(-c2ccc3c(N)n[nH]c3c2)nc(N)n1 [GSK2219329]	9%	13%	3%	25%	0%	30%	15%	0%	11%	0%	0%	0%	0%	0%	16%	0%	0%	2%	7%	0%
Cc1cccc(-c2cc(-c3c[nH]nc3-c3ccccn3)ccn2)c1 [GW679395]	25%	22%	74%	19%	0%	36%	0%	0%	0%	19%	0%	0%	0%	0%	4%	0%	0%	0%	0%	4%
Nc1nc(N)c2nc(-c3ccccc3)[nH]c2n1 [SKF-12778]	0%	13%	39%	22%	4%	0%	7%	5%	6%	0%	0%	41%	11%	6%	14%	0%	16%	32%	21%	12%
COc1cc2nccc(Nc3ccc(OCc4ccc(NC(C)=O)cc4)cc3)c2cc1OC.Cl [GW440135]	32%	19%	19%	31%	40%	9%	0%	0%	5%	0%	0%	25%	0%	0%	4%	8%	4%	47%	26%	0%
